The source made the active and inactive calls. Rule for the calls: active = hit-call score of the fitted dose curve at least 0.9, where 1 is the maximum; inactive = score below 0.9.
Columns and labels:
[1] = ATG_Ets_CIS: Attagene CIS-FACTORIAL HepG2 Assay for human Erythroblast Transformation Specific (ETS) (AID 2282941); details: HepG2 ETS cis-reporter transcription, actives raise or lower the signal
In short: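 Cis-regulated reporter mRNA induction in HepG2 (transient transfection), 24 h exposure, RT-PCR plus capillary electrophoresis detection; DMSO serves as negative control and baseline.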

[2] = target: Hepatocyte nuclear factor 3-beta (Homo sapiens) (UniProt Q9Y261); experiment: ATG_FoxA2_CIS: Attagene CIS-FACTORIAL HepG2 Assay for human Forkhead box A2 (FOXA2) (AID 2282942); details: HepG2 cis-reporter transcription factor activity, 24 h; actives raise or lower the signal
In short: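 Transient MRTU transfection of HepG2 liver cells; 24 h treatment; total RNA → oligo(dT) RT → PCR → FAM primer extension → HpaI cut → CE. Bidirectional fit vs DMSO.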

[3] = ATG_FoxO_CIS: Attagene CIS-FACTORIAL HepG2 Assay for human Forkhead box O (FoxO) (AID 2282943); details: HepG2 Attagene cis-reporter, FoxO element, mRNA; actives raise or lower the signal
In short: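 HepG2 cells transiently transfected with cis-promoter-driven multiple reporter transcription units; 24 h after chemical dosing, reporter mRNA quantified by RT-PCR, fluorescent primer extension, HpaI digestion and capillary electrophoresis. Bidirectional fitting versus DMSO baseline.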

[4] = ATG_GATA_CIS: Attagene CIS-FACTORIAL HepG2 Assay for human GATA Binding Protein (AID 2282944); details: HepG2 GATA cis-element reporter, Attagene multiplex mRNA; actives raise or lower the signal
In short: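 Endogenous transcription factor activity was captured through cis-promoter-driven reporters in transfected HepG2 cells. After 24 h exposure, reporter transcripts were quantified by RT-PCR with fluorescent capillary electrophoresis, and responses fitted both directions against DMSO.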

[5] = ATG_GLI_CIS: Attagene CIS-FACTORIAL HepG2 Assay for human Zinc Finger Protein GLI1 (AID 2282945); details: HepG2, Attagene cis-factorial reporter mRNA, GLI element; actives raise or lower the signal
In short: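 HepG2 cells transiently transfected with cis-promoter multiplexed reporter units report endogenous transcription factor activity. After 24 h chemical exposure, reporter mRNA was quantified by RT-PCR, 6-FAM labelling, HpaI digestion and capillary electrophoresis, with bidirectional fitting against DMSO.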

[6] = target: Bile acid receptor (Homo sapiens) (UniProt Q96RI1); experiment: ATG_IR1_CIS: Attagene CIS-FACTORIAL HepG2 Assay for human Nuclear Receptor Subfamily 1 Group H Member 4 (NR1H4), IR1 submotif (AID 2282946); details: IR1 reporter transcription, actives raise or lower the signal
In short: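 Readout: reporter transcript levels by RT-PCR with fluorescent capillary electrophoresis, from HepG2 cells transiently transfected with multiplexed cis-regulated reporters and dosed 24 h. Gain- or loss-of-signal fitted versus DMSO negative control.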

[7] = ATG_GRE_CIS: Attagene CIS-FACTORIAL HepG2 Assay for human Glucocorticoid Response Elements (GRE) (AID 2282947); details: HepG2 GRE cis-reporter, Attagene multiplex mRNA; actives raise or lower the signal
In short: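 Cells (HepG2) bearing transfected cis-promoter reporter transcription units were treated with chemical for 24 hours. Reporter mRNA was measured via RT-PCR with capillary electrophoresis, and activity was fitted in both directions relative to DMSO.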

[8] = ATG_ISRE_CIS: Attagene CIS-FACTORIAL HepG2 Assay for human Interferon Regulatory Factor 1 (IRF1) binding to an Interferon-Stimulated Response Element (ISRE) (AID 2282948); details: HepG2 ISRE cis-reporter (Attagene), mRNA transcription readout; actives raise or lower the signal
In short: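 Multiplexed mRNA reporter readout in human liver HepG2 cells: cis-element-driven reporters transfected, compound added for 24 h, transcripts amplified, fluorescently labelled and sized by capillary electrophoresis; curve fitting bidirectional against DMSO.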

[9] = ATG_M_32_CIS: Attagene CIS-FACTORIAL HepG2 Assay for M32 Transcription Factor (Internal Marker) (AID 2282949); details: HepG2 Attagene cis-factorial M32 reporter, mRNA; actives raise or lower the signal;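 note: background control marker of the multiplexed CIS panel rather than a real target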
In short: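 HepG2 human liver cells transiently transfected with cis-promoter-driven multiple reporter transcription units, dosed 24 h. Reporter mRNA quantified by RT-PCR, FAM-labelled primer extension, HpaI digest and capillary electrophoresis; bidirectional fit versus DMSO baseline.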

[10] = ATG_M_06_CIS: Attagene CIS-FACTORIAL HepG2 Assay for M06 Transcription Factor (Internal Marker) (AID 2282950); details: HepG2 Attagene CIS-FACTORIAL M06 internal marker reporter; actives raise or lower the signal
In short: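 Steps: transfect HepG2 with multiplexed cis-element reporter constructs; dose chemical 24 h; extract RNA with DNase treatment; reverse-transcribe, PCR-amplify, 6-FAM label, HpaI digest; separate fragments by capillary electrophoresis. Activity fitted both directions versus DMSO.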

[11] = target: Hypoxia-inducible factor 1-alpha (Homo sapiens) (UniProt Q16665); experiment: ATG_HIF1a_CIS: Attagene CIS-FACTORIAL HepG2 Assay for human Hypoxia Inducible Factor 1 (HIF1A) (AID 2282951); details: HepG2 Attagene cis-factorial HIF1a reporter transcription; actives raise or lower the signal
In short: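 Transient MRTU transfection of human HepG2 liver cells, 24 h compound treatment, then total RNA isolation, oligo(dT) reverse transcription, PCR amplification, fluorescent labelling and capillary electrophoresis of reporter fragments. Gain or loss relative to DMSO.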

[12] = target: Hepatocyte nuclear factor 6 (Homo sapiens) (UniProt Q9UBC0); experiment: ATG_HNF6_CIS: Attagene CIS-FACTORIAL HepG2 Assay for human Hepatocyte Nuclear Factor 6 (HNF6) (AID 2282952); details: HepG2 Attagene cis-factorial HNF6 reporter transcription; actives raise or lower the signal
In short: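 Activity values derive from bidirectional fitting against DMSO of reporter mRNA levels, measured by capillary electrophoresis of labelled RT-PCR products from HepG2 cells exposed 24 h.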

[13] = target: Heat shock factor protein 1 (Homo sapiens) (UniProt Q00613); experiment: ATG_HSE_CIS: Attagene CIS-FACTORIAL HepG2 Assay for human Heat Shock Transcription Factor 1 (HSE) (AID 2282953); details: HepG2 HSE cis-reporter, Attagene RNA transcription; actives raise or lower the signal
In short: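 Cells were transfected with cis-element-driven reporter constructs, dosed for 24 h, then total RNA was reverse-transcribed and reporter cDNA amplified, FAM-labelled and digested with HpaI. Fragments were resolved by capillary electrophoresis; gain or loss was fitted against DMSO.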

[14] = ATG_MRE_CIS: Attagene CIS-FACTORIAL HepG2 Assay for human Metal Responsive Element (MRE) (AID 2282954); details: HepG2 MRE cis-reporter transcription, Attagene multiplex; actives raise or lower the signal
In short: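 Cells were transfected with cis-promoter reporter transcription units, then dosed for 24 h. RNA was reverse-transcribed, amplified, fluorescently labelled and resolved by capillary electrophoresis, and activity was fitted in both directions relative to DMSO.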

[15] = ATG_PBREM_CIS: Attagene CIS-FACTORIAL HepG2 Assay for human Phenobarbital-responsive Enhancer Module (PBREM) (AID 2282955); details: HepG2 PBREM cis-reporter, Attagene multiplexed transcription; actives raise or lower the signal
In short: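 Endogenous transcription factors in human liver HepG2 cells drive a PBREM cis-element reporter, whose transcript level after 24 h treatment is quantified by RT-PCR with capillary electrophoresis; activity fitted in both directions against DMSO.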

[16] = target: Paired box protein Pax-6 (Homo sapiens) (UniProt P26367); experiment: ATG_Pax6_CIS: Attagene CIS-FACTORIAL HepG2 Assay for human Paired Box 6 (PAX6) (AID 2282956); details: HepG2 CIS-FACTORIAL PAX6 reporter transcription, RNA readout; actives raise or lower the signal
In short: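 Fluorescent RT-PCR products separated by capillary electrophoresis report PAX6-linked promoter mRNA in HepG2 cells 24 h post-dose. Curves fitted bidirectionally, DMSO as negative control.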

[17] = ATG_PXRE_CIS: Attagene CIS-FACTORIAL HepG2 Assay for human Pregnane X Receptor Element (PXRE) (AID 2282957); details: HepG2 Attagene CIS-FACTORIAL PXRE reporter, mRNA; actives raise or lower the signal
In short: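 Fluorescent capillary electrophoresis of amplified reporter cDNA gave the signal, collected 24 h after dosing HepG2 cells that held transfected cis-element reporter constructs.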

[18] = ATG_RORE_CIS: Attagene CIS-FACTORIAL HepG2 Assay for human RAR-related Orphan Receptor Element (RORE) (AID 2282959); details: HepG2 Attagene cis-factorial RORE reporter, mRNA; actives raise or lower the signal
In short: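 Transient MRTU transfection of human HepG2 liver cells (FuGene 6); 24 h compound exposure; TriZol RNA, oligo(dT) RT, PCR, FAM labeling, HpaI cut, CE fragment analysis. DMSO = negative control/baseline.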

[19] = ATG_ERE_CIS: Attagene CIS-FACTORIAL HepG2 Assay for Estrogen Response Element (ERE) (AID 2282940); details: HepG2 ERE cis-reporter, Attagene RNA transcript; actives raise or lower the signal
In short: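 Cells used were human hepatoma HepG2, transfected with multiple reporter transcription units under cis-regulatory promoters. Reporter mRNA, read 24 h post-dosing via fluorescent RT-PCR products on capillary electrophoresis, was fitted bidirectionally relative to DMSO.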

[20] = ATG_PPRE_CIS: Attagene CIS-FACTORIAL HepG2 Assay for human Peroxisome Proliferator-activated Response Element (PPRE) (AID 2282958); details: HepG2 PPRE cis-element reporter, Attagene transcription factor profiling; actives raise or lower the signal
In short: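 HepG2, transient MRTU transfection (cis promoter elements, endogenous TFs). 24 h dosing. RNA → oligo(dT) RT → PCR → 6-FAM primer extension → HpaI digest → CE. Bidirectional fit vs DMSO.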

Measured: AC50

Chain of Hepatocyte nuclear factor 6 (Homo sapiens) (Q9UBC0 whole entry, looked up): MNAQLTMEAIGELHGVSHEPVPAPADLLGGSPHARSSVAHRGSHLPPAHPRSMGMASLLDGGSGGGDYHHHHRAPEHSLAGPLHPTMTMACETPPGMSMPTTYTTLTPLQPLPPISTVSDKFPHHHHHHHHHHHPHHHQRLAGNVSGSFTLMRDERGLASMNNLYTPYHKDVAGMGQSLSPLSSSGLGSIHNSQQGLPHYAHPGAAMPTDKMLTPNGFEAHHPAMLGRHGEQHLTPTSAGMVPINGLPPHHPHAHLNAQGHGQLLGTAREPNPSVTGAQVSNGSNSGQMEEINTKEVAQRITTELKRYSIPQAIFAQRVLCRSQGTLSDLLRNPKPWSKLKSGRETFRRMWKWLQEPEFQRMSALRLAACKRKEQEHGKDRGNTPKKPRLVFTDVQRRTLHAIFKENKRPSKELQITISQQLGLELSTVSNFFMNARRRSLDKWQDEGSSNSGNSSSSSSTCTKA
Chain of Paired box protein Pax-6 (Homo sapiens) (P26367 whole entry, looked up): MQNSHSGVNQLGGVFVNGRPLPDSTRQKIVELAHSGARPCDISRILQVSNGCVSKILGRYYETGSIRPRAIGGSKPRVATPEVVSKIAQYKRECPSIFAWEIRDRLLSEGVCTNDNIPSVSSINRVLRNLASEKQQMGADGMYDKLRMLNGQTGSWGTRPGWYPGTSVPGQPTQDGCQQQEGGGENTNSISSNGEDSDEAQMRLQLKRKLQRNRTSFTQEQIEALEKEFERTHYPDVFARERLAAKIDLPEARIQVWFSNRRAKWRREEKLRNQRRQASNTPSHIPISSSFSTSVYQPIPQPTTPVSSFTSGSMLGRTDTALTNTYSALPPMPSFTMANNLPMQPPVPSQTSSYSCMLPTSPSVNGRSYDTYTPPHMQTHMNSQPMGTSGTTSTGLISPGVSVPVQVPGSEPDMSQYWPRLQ
Chain of Heat shock factor protein 1 (Homo sapiens) (Q00613 whole entry, looked up, the tested form may be a part): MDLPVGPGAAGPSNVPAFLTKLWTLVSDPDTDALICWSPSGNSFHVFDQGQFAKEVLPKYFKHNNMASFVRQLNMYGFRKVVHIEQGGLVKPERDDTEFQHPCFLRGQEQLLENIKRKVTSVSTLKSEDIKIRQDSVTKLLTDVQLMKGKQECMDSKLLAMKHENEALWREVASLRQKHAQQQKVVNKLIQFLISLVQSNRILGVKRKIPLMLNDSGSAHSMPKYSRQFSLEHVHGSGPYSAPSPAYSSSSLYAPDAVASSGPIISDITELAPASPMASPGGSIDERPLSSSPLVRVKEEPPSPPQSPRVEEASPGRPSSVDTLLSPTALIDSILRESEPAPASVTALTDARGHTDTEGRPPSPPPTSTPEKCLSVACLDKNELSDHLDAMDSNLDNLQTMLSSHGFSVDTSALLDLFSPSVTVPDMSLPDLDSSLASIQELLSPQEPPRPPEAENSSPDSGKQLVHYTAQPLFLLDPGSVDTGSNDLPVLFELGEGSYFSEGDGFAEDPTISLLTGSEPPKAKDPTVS
Chain of Bile acid receptor (Homo sapiens) (Q96RI1 whole entry, looked up): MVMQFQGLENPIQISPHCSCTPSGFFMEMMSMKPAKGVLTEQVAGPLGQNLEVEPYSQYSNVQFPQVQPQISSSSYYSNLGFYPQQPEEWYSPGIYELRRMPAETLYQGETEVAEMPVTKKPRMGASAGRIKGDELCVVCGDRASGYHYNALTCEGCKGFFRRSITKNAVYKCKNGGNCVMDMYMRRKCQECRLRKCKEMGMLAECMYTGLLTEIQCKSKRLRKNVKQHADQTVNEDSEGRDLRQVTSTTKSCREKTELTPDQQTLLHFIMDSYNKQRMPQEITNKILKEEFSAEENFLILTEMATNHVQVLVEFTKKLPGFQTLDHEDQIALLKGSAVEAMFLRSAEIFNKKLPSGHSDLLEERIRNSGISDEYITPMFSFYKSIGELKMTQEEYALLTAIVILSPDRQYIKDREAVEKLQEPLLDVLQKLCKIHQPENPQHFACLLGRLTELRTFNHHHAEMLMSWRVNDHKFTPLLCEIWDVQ
Chain of Hypoxia-inducible factor 1-alpha (Homo sapiens) (Q16665 whole entry, looked up, the tested form may be a part): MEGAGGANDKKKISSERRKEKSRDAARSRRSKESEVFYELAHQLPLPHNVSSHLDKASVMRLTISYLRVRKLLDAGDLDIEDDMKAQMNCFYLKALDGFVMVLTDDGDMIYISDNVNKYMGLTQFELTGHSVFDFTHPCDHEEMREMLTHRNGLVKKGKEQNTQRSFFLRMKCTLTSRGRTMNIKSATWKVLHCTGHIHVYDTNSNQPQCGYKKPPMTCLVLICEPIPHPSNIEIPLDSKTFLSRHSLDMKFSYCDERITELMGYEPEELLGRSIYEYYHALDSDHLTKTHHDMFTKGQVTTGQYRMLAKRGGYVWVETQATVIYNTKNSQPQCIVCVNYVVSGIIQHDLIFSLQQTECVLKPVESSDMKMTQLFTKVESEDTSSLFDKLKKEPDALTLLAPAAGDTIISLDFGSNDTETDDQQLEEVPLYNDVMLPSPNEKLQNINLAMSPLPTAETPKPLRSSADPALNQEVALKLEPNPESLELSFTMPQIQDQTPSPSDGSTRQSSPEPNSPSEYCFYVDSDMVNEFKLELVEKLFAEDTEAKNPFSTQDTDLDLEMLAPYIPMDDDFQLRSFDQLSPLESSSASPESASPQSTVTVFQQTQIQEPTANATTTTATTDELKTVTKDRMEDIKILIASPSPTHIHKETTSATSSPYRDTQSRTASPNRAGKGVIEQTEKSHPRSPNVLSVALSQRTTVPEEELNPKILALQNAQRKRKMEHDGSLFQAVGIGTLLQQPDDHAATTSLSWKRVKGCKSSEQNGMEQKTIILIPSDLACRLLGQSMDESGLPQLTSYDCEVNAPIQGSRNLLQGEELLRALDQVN
Chain of Hepatocyte nuclear factor 3-beta (Homo sapiens) (Q9Y261 whole entry, looked up): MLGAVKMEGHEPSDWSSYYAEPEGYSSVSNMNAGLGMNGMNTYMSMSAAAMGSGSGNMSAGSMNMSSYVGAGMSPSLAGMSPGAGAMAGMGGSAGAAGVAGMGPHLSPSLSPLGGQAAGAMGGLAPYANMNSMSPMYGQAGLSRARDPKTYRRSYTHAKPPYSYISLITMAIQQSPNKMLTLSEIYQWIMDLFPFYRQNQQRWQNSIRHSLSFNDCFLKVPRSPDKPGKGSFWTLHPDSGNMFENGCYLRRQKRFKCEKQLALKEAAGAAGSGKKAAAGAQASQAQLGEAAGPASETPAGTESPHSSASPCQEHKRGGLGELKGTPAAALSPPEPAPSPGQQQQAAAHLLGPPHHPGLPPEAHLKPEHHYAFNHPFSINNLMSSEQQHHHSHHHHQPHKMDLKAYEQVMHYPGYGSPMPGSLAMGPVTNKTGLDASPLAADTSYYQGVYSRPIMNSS

ClCc1ccccc1Cl
active: [7] 100 µM | [12] 100 µM | [13] 164 µM | [16] 100 µM | [17] 38.3 µM
not listed: [19] | [20]
inactive: all other assays above

CS(=O)(=O)c1ccc(C(=O)C2C(=O)CCCC2=O)c(Cl)c1COCC(F)(F)F
active: [19] 27.3 µM | [17] 26.4 µM
not listed: [3] | [6] | [13] | [20]
inactive: all other assays above

O=[N+]([O-])c1cc([As](=O)(O)O)ccc1O
not listed: [3] | [6] | [14] | [15]
inactive: all other assays above

C1CN2CCN1CC2
active: [11] 50.5 µM
not listed: [3] | [6] | [7] | [20]
inactive: all other assays above

BrCc1ccc(Br)cc1
not listed: [3] | [6] | [7] | [14]
inactive: all other assays above

Nc1ncn[nH]1
not listed: [14] | [19]
inactive: all other assays above

c1cc[c]([Sb]([c]2ccccc2)[c]2ccccc2)cc1
active: [17] 2.1 µM
not listed: [19] | [20]
inactive: all other assays above

OCCCCO
active: [17] 59 µM
not listed: [19] | [20]
inactive: all other assays above

— PubChem BioAssay (EPA / NIEHS)
